Compounds without any hit were thinned out: in the full panel of roughly 83,000, 20% have a hit.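 Negative percent growth values reflect cell death: -40 means 40% of the cells present at the start died, and -100 means all died.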 Active and inactive are the calls of the source. Rule for the calls: active = growth percent below 10; inactive = the rest.
How the values were obtained:
Experiment in all cases: NCI-60 one-dose screen, 48 h (100 = growth as untreated, 0 = no growth, -100 = all killed)
Conditions in all cases: 10 µM unless noted
SR leukemia = test system: SR leukemia
RPMI-8226 leukemia = test system: RPMI-8226 leukemia
OVCAR-8 ovarian = test system: OVCAR-8 ovarian
OVCAR-5 ovarian = test system: OVCAR-5 ovarian
OVCAR-4 ovarian = test system: OVCAR-4 ovarian
SK-OV-3 ovarian = test system: SK-OV-3 ovarian
IGROV1 ovarian = test system: IGROV1 ovarian
HS 578T breast = test system: HS 578T breast
NCI/ADR-RES ovarian = test system: NCI/ADR-RES ovarian
T-47D breast = test system: T-47D breast
BT-549 breast = test system: BT-549 breast
MDA-MB-435 melanoma = test system: MDA-MB-435 melanoma
SW-620 colon = test system: SW-620 colon
MCF7 breast = test system: MCF7 breast
HCT-116 colon = test system: HCT-116 colon
HCC-2998 colon = test system: HCC-2998 colon
KM12 colon = test system: KM12 colon

Measured: growth

CCCCOc1ccc(S(=O)(=O)N2CCN(c3nc(C)cc(N4CCOCC4)n3)CC2)cc1
active: RPMI-8226 leukemia 3.95% | SK-OV-3 ovarian -11.6% | IGROV1 ovarian 7.73% | BT-549 breast -6.76% | MDA-MB-435 melanoma 6.06% | HCT-116 colon -1.17% | KM12 colon 4.03%
inactive: SR leukemia 42.4% | OVCAR-8 ovarian 45% | OVCAR-5 ovarian 50.4% | OVCAR-4 ovarian 49% | HS 578T breast 63.6% | NCI/ADR-RES ovarian 25.4% | T-47D breast 55.9% | SW-620 colon 28.9% | MCF7 breast 76.9% | HCC-2998 colon 33%

O=C(Nc1cc(C(F)(F)F)cc(C(F)(F)F)c1)Nc1ccc2oc(=O)ccc2c1
active: RPMI-8226 leukemia -21.5% | SK-OV-3 ovarian -1.5% | NCI/ADR-RES ovarian 4.16% | T-47D breast 4.8% | MDA-MB-435 melanoma 3.64% | MCF7 breast 3.81% | HCT-116 colon 2.09% | KM12 colon 9.67%
inactive: SR leukemia 14% | OVCAR-8 ovarian 14.2% | OVCAR-5 ovarian 18% | OVCAR-4 ovarian 32.6% | IGROV1 ovarian 17.3% | HS 578T breast 36.8% | BT-549 breast 10% | SW-620 colon 19.4% | HCC-2998 colon 11.2%

CNC(=O)c1cc(-n2ccc3cc(NC(=O)Nc4ccc(N5CCN(C)CC5)c(C(F)(F)F)c4)ccc32)ccn1
inactive: OVCAR-8 ovarian 97.7% | OVCAR-5 ovarian 90% | OVCAR-4 ovarian 84.5% | SK-OV-3 ovarian 105% | IGROV1 ovarian 91.9% | HS 578T breast 67% | NCI/ADR-RES ovarian 98% | T-47D breast 87.4% | BT-549 breast 95.1% | MDA-MB-435 melanoma 22.5% | SW-620 colon 21.5% | HCC-2998 colon 92.3% | KM12 colon 30.5%
active: SR leukemia -32.6% | RPMI-8226 leukemia -11.2% | MCF7 breast -23.9% | HCT-116 colon -17.4%

COc1ccc(-c2c3c(cn2Cc2cccc(OC)c2)-c2oncc2CCC3)cc1
inactive: SR leukemia 89.2% | RPMI-8226 leukemia 93.6% | OVCAR-8 ovarian 98.5% | OVCAR-5 ovarian 108% | OVCAR-4 ovarian 100% | SK-OV-3 ovarian 98.3% | IGROV1 ovarian 94.3% | HS 578T breast 101% | NCI/ADR-RES ovarian 97% | T-47D breast 75.7% | BT-549 breast 105% | MDA-MB-435 melanoma 98.1% | SW-620 colon 96.4% | MCF7 breast 96.9% | HCT-116 colon 96.9% | HCC-2998 colon 111% | KM12 colon 83.1%

Cc1ncn(-c2ccc(/C=N/Nc3ccnc4cc(Cl)ccc34)cc2)c1C
inactive: OVCAR-5 ovarian 102% | SK-OV-3 ovarian 102% | IGROV1 ovarian 61.7%
active: SR leukemia -21.3% | RPMI-8226 leukemia -27.2% | OVCAR-8 ovarian -57.5% | OVCAR-4 ovarian -68.3% | HS 578T breast -16.1% | NCI/ADR-RES ovarian 8.02% | T-47D breast -61.6% | BT-549 breast -93.7% | MDA-MB-435 melanoma -80.2% | SW-620 colon -60.4% | MCF7 breast -69.1% | HCT-116 colon -83.6% | HCC-2998 colon -44.5% | KM12 colon -25.8%

COC(=O)CCCNCCCn1ccc2cc(NCc3cccc(-c4ccccc4)c3C)ccc21
inactive: RPMI-8226 leukemia 28.3% | OVCAR-8 ovarian 85.2% | OVCAR-5 ovarian 85.4% | OVCAR-4 ovarian 67.6% | SK-OV-3 ovarian 92.8% | IGROV1 ovarian 67.1% | HS 578T breast 81.8% | NCI/ADR-RES ovarian 79.4% | T-47D breast 58% | BT-549 breast 90.2% | MDA-MB-435 melanoma 70.9% | SW-620 colon 66.5% | HCT-116 colon 53% | HCC-2998 colon 90.2% | KM12 colon 85.9%
active: SR leukemia -14.7%

CCCCCCNC(=O)Oc1ccc(/C(=C(/C)c2ccc(Cl)cc2)c2ccc(OCCN3CCCCCC3)cc2)cc1
active: SR leukemia 2.59%
inactive: RPMI-8226 leukemia 64.3% | OVCAR-8 ovarian 78.2% | OVCAR-5 ovarian 83% | OVCAR-4 ovarian 61% | SK-OV-3 ovarian 96% | IGROV1 ovarian 68.4% | HS 578T breast 63.8% | NCI/ADR-RES ovarian 79.4% | T-47D breast 48.2% | BT-549 breast 101% | MDA-MB-435 melanoma 70% | SW-620 colon 22.4% | HCT-116 colon 30.9% | HCC-2998 colon 90.7% | KM12 colon 58.9%

Cc1ccc(C(=O)CSc2nnc(-c3ccc(-c4ccc(Cl)cc4)nc3C)o2)cc1
inactive: SR leukemia 96.5% | RPMI-8226 leukemia 96.7% | OVCAR-8 ovarian 107% | OVCAR-5 ovarian 102% | OVCAR-4 ovarian 101% | SK-OV-3 ovarian 98.1% | IGROV1 ovarian 91.6% | HS 578T breast 102% | NCI/ADR-RES ovarian 100% | T-47D breast 92.1% | BT-549 breast 107% | MDA-MB-435 melanoma 103% | SW-620 colon 103% | MCF7 breast 81% | HCT-116 colon 98.1% | HCC-2998 colon 103% | KM12 colon 97.2%

C#C[C@]1(O)CC[C@H]2[C@@H]3CC=C4c5sc(NCc6ccccc6)nc5CC[C@]4(C)[C@H]3CC[C@@]21C
inactive: OVCAR-8 ovarian 65.2% | OVCAR-5 ovarian 84% | OVCAR-4 ovarian 73.6% | IGROV1 ovarian 76.8% | NCI/ADR-RES ovarian 72.4% | T-47D breast 65.8% | BT-549 breast 18.2% | MDA-MB-435 melanoma 82.2% | SW-620 colon 52.7% | MCF7 breast 21.7% | HCT-116 colon 12.5% | HCC-2998 colon 78.1% | KM12 colon 18.9%
active: SR leukemia 3.34% | RPMI-8226 leukemia -25.3% | SK-OV-3 ovarian -10% | HS 578T breast -4.78%

Clc1ccc2[nH]cc(-c3nn4cc(-c5ccncc5)nc4s3)c2c1
inactive: SR leukemia 28.8% | RPMI-8226 leukemia 53.2% | OVCAR-8 ovarian 10.6% | OVCAR-5 ovarian 98.8% | OVCAR-4 ovarian 43.2% | SK-OV-3 ovarian 15.4% | IGROV1 ovarian 44.6% | HS 578T breast 31.2% | MDA-MB-435 melanoma 51% | SW-620 colon 50.7% | MCF7 breast 24.2% | HCT-116 colon 10.8% | HCC-2998 colon 85.3% | KM12 colon 47.7%
active: NCI/ADR-RES ovarian 2.69% | T-47D breast 6.38% | BT-549 breast -54.3%

O=S1SC(c2ccccc2)=NN1c1cc(F)cc(F)c1 (stereo unspecified)
inactive: SR leukemia 19.3% | RPMI-8226 leukemia 11.5% | OVCAR-8 ovarian 35.5% | OVCAR-5 ovarian 93.8% | OVCAR-4 ovarian 49.3% | SK-OV-3 ovarian 24.8% | IGROV1 ovarian 53.8% | HS 578T breast 61.9% | NCI/ADR-RES ovarian 53.4% | MDA-MB-435 melanoma 63.3% | SW-620 colon 59.2% | MCF7 breast 35.6% | HCT-116 colon 16.5% | HCC-2998 colon 79.6% | KM12 colon 41.7%
active: T-47D breast 1.86% | BT-549 breast 7.34%

CCCCSC1=C(Cl)CN(c2ccc(Cl)cc2)C1=O
inactive: SR leukemia 34.3% | RPMI-8226 leukemia 31.7% | OVCAR-8 ovarian 99.1% | OVCAR-5 ovarian 104% | OVCAR-4 ovarian 104% | SK-OV-3 ovarian 110% | IGROV1 ovarian 109% | HS 578T breast 107% | NCI/ADR-RES ovarian 103% | T-47D breast 72.7% | BT-549 breast 112% | MDA-MB-435 melanoma 107% | SW-620 colon 104% | MCF7 breast 26.2% | HCT-116 colon 93.4% | HCC-2998 colon 107% | KM12 colon 98.7%

COc1ccc(C(=NNS(=O)(=O)c2ccc(C)cc2)c2ccccc2)cc1OC
inactive: SR leukemia 111% | RPMI-8226 leukemia 93.6% | OVCAR-8 ovarian 97.5% | OVCAR-5 ovarian 103% | OVCAR-4 ovarian 102% | SK-OV-3 ovarian 107% | IGROV1 ovarian 90.8% | HS 578T breast 104% | NCI/ADR-RES ovarian 96.8% | T-47D breast 90% | BT-549 breast 112% | MDA-MB-435 melanoma 106% | SW-620 colon 101% | MCF7 breast 91.4% | HCT-116 colon 96.3% | HCC-2998 colon 102% | KM12 colon 105%

C#C[C@]1(O)CC[C@H]2[C@@H]3CC=C4c5sc(N(C)c6ccccc6)nc5CC[C@]4(C)[C@H]3CC[C@@]21C
active: RPMI-8226 leukemia 2.94%
inactive: SR leukemia 43.7% | OVCAR-8 ovarian 82% | OVCAR-5 ovarian 92.5% | OVCAR-4 ovarian 94% | SK-OV-3 ovarian 98.7% | IGROV1 ovarian 107% | HS 578T breast 89.8% | NCI/ADR-RES ovarian 82.1% | T-47D breast 75.2% | BT-549 breast 74.6% | MDA-MB-435 melanoma 89.9% | SW-620 colon 92.3% | MCF7 breast 67.3% | HCT-116 colon 48.4% | HCC-2998 colon 109% | KM12 colon 54.6%

CCc1cc(O)ccc1Nc1cc(-c2ccc(-n3cccn3)cc2)[nH]n1
inactive: SR leukemia 68.9% | RPMI-8226 leukemia 53.5% | OVCAR-8 ovarian 58% | OVCAR-5 ovarian 78.5% | OVCAR-4 ovarian 49% | SK-OV-3 ovarian 87.2% | IGROV1 ovarian 86.4% | HS 578T breast 105% | NCI/ADR-RES ovarian 63.8% | T-47D breast 35.7% | BT-549 breast 85.7% | MDA-MB-435 melanoma 33% | SW-620 colon 63.1% | HCT-116 colon 39% | HCC-2998 colon 61.5% | KM12 colon 16.6%

O=c1c2ccccc2cc2n1CCN=C2c1ccccc1
inactive: SR leukemia 93.6% | RPMI-8226 leukemia 99.2% | OVCAR-8 ovarian 101% | OVCAR-5 ovarian 108% | OVCAR-4 ovarian 97.7% | SK-OV-3 ovarian 103% | IGROV1 ovarian 116% | HS 578T breast 92.6% | NCI/ADR-RES ovarian 99.7% | T-47D breast 91.7% | BT-549 breast 116% | MDA-MB-435 melanoma 104% | SW-620 colon 96% | MCF7 breast 94.7% | HCT-116 colon 106% | HCC-2998 colon 109% | KM12 colon 104%

Cc1ccc(OCc2occc2C(=O)N2CCOCC2)cc1
inactive: SR leukemia 104% | RPMI-8226 leukemia 97.7% | OVCAR-8 ovarian 113% | OVCAR-5 ovarian 102% | OVCAR-4 ovarian 103% | SK-OV-3 ovarian 109% | IGROV1 ovarian 104% | HS 578T breast 104% | NCI/ADR-RES ovarian 107% | T-47D breast 93.1% | BT-549 breast 117% | MDA-MB-435 melanoma 100% | SW-620 colon 102% | MCF7 breast 85.6% | HCT-116 colon 105% | HCC-2998 colon 103% | KM12 colon 107%

Source: PubChem BioAssay (NCI)
